Experiment [1] in a line: NCI Yeast Anticancer Drug Screen. Data for the rad50 strain (AID 155).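 Also: 0% = growth of vehicle-only cultures of the same strain.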 The following applies: S. cerevisiae rad50 strain growth inhibition, stronger effect = higher value. In a few lines: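 Inhibition values express reduced yeast growth in compound-treated cultures relative to vehicle-treated controls.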
A short description of experiment [2]: NCI Yeast Anticancer Drug Screen. Data for the mec2-1 strain (AID 157). The following applies: S. cerevisiae mec2-1 strain, stronger effect = higher value. In a few lines: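 mec2-1 yeast strain, carrying an alteration in DNA damage repair or cell cycle control, was exposed to compounds; growth inhibition was measured relative to vehicle-treated controls.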
The nature of experiment [3]: NCI Yeast Anticancer Drug Screen. Data for the sgs1 mgt1 strain (AID 161).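 Also: 0% = growth of cultures given vehicle only.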 The following applies: S. cerevisiae sgs1 mgt1 strain, stronger effect = higher value. In a few lines:
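Yeast cells carrying a defined DNA-repair defect were exposed to test compounds. Growth inhibition was measured relative to vehicle-treated controls.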

Experiment [4] can be described thus: NCI Yeast Anticancer Drug Screen. Data for the cln2 rad14 strain (AID 165).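 Also: 0% = growth equal to vehicle treated cultures.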 The following applies: S. cerevisiae cln2 rad14 strain, stronger effect = higher value. In outline: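 Yeast carrying cln2 and rad14 alterations (cell cycle control and DNA damage repair) were exposed to compounds. Growth inhibition was measured against vehicle-treated controls.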
A short description of experiment [5]: NCI Yeast Anticancer Drug Screen. Data for the bub3 strain (AID 167). The following applies: S. cerevisiae bub3 mutant strain, stronger effect = higher value. In outline:
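Steps: expose the mutant yeast strain to compound; grow alongside vehicle-treated cultures; measure growth; express inhibition against the vehicle cultures.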

A short description of experiment [6]: NCI Yeast Anticancer Drug Screen. Data for the mlh1 rad18 strain (AID 175). The note with it: S. cerevisiae mlh1 rad18 strain growth inhibition, stronger effect = higher value. In outline:
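Growth inhibition of the yeast strain was measured after compound exposure and expressed relative to vehicle-treated controls. The strain carries defined defects in DNA damage repair.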

The mark [7] stands for this setting: at 5.0 µM (retest, dose inferred, filed as 0.5).
Setting [8] is: at 50.0 µM (retest, dose inferred, filed as 5.0).

About 79,000 compounds went through this panel and 15% of them were active in at least one assay; those are over-represented in the sample as a whole. A number with no mark means an inactive call. Calls of active or inactive are those of the source. Rule as the data show it: active = growth inhibition above about 70%; inactive = the rest.

As to `Oc1c(Br)cc(Br)cc1-c1ccccc1`, the growth inhibition in experiment [1] (setting [7]) is 0%; in experiment [1] (setting [8]), 99% (active); in experiment [1] (at 50.0 µM), 98.1% (active); in experiment [2] (setting [7]) it was 9%; in experiment [2] (setting [8]), 100% (active); in experiment [2] (at 50.0 µM), 99.5% (active). For the same compound, the growth inhibition was 2% in experiment [3] (setting [7]); 99% (active) in experiment [3] (setting [8]); 99.5% (active) in experiment [3] (at 50.0 µM); -5% in experiment [4] (setting [7]); 100% (active) in experiment [4] (setting [8]); 99.2% (active) in experiment [4] (at 50.0 µM). The growth inhibition in experiment [5] (setting [7]) was -5%; in experiment [5] (setting [8]), 100% (active); in experiment [5] (at 50.0 µM), 99.3% (active); in experiment [6] (setting [7]), -8%; in experiment [6] (setting [8]), 99% (active); in experiment [6] (at 50.0 µM) it was 99.3% (active).
With `O=S1Nc2ccccc2S1` (configuration not stated), the growth inhibition in experiment [1] (setting [7]) is 0%; in experiment [1] (setting [8]), 18%; in experiment [1] (at 50.0 µM) it was 58%; in experiment [2] (setting [7]), -1%; in experiment [2] (setting [8]) it was 33%; in experiment [2] (at 50.0 µM), 85.2% (active). Besides, the growth inhibition was 2% in experiment [3] (setting [7]); 42% in experiment [3] (setting [8]); 99.2% (active) in experiment [3] (at 50.0 µM); -8% in experiment [4] (setting [7]); 37% in experiment [4] (setting [8]); 97% (active) in experiment [4] (at 50.0 µM). Besides, the growth inhibition in experiment [5] (setting [7]) is -1%; in experiment [5] (setting [8]), 77% (active); in experiment [5] (at 50.0 µM), 98.7% (active); in experiment [6] (setting [7]), -1%; in experiment [6] (setting [8]), 41%; in experiment [6] (at 50.0 µM) it was 96.2% (active).
With `CC(C)(CC(=O)NNc1ccccc1)C(=O)O`, the growth inhibition in experiment [1] (setting [7]) is 7%; in experiment [1] (setting [8]) it was 72% (active); in experiment [1] (at 50.0 µM) it was 57.6%; in experiment [2] (setting [7]), 4%; in experiment [2] (setting [8]), 61%; in experiment [2] (at 50.0 µM), 20.2%. Besides, the growth inhibition is 14% in experiment [3] (setting [7]); 60% in experiment [3] (setting [8]); 72% (active) in experiment [3] (at 50.0 µM); 19% in experiment [4] (setting [7]); 82% (active) in experiment [4] (setting [8]); 79.2% (active) in experiment [4] (at 50.0 µM). Further, the growth inhibition in experiment [5] (setting [7]) is 22%; in experiment [5] (setting [8]), 94% (active); in experiment [5] (at 50.0 µM), 89.5% (active); in experiment [6] (setting [7]) it was 32%; in experiment [6] (setting [8]) it was 95% (active); in experiment [6] (at 50.0 µM) it was 85.8% (active).
For `Cc1ccc(C)c(N2C/C(=N\NC(=O)CC#N)C(c3nc4ccccc4s3)C(=O)C2=O)c1` (configuration not stated), the growth inhibition in experiment [1] (setting [7]) is 0%; in experiment [1] (setting [8]) it was 1%; in experiment [1] (at 50.0 µM), 7.9%; in experiment [2] (setting [7]), 0%; in experiment [2] (setting [8]) it was 2%; in experiment [2] (at 50.0 µM), -0.3%. Also, the growth inhibition in experiment [3] (setting [7]) is -3%; in experiment [3] (setting [8]), -3%; in experiment [3] (at 50.0 µM), -5.2%; in experiment [4] (setting [7]), -3%; in experiment [4] (setting [8]), -1%; in experiment [4] (at 50.0 µM), 12.6%. The growth inhibition in experiment [5] (setting [7]) was 33%; in experiment [5] (setting [8]) it was 19%; in experiment [5] (at 50.0 µM), -0.3%; in experiment [6] (setting [7]) it was 1%; in experiment [6] (setting [8]), 1%; in experiment [6] (at 50.0 µM) it was 20.9%.
As for `S=C1NC2=C(CSC/C2=C\c2cccc(Br)c2)C(c2cccc(Br)c2)N1` (configuration not stated), the growth inhibition is 9% in experiment [1] (setting [7]); 98% (active) in experiment [1] (setting [8]); 92.7% (active) in experiment [1] (at 50.0 µM); 1% in experiment [2] (setting [7]); 98% (active) in experiment [2] (setting [8]); 94.3% (active) in experiment [2] (at 50.0 µM). The growth inhibition is -1% in experiment [3] (setting [7]); 98% (active) in experiment [3] (setting [8]); 95.7% (active) in experiment [3] (at 50.0 µM); -8% in experiment [4] (setting [7]); 96% (active) in experiment [4] (setting [8]); 90% (active) in experiment [4] (at 50.0 µM). The growth inhibition in experiment [5] (setting [7]) is -15%; in experiment [5] (setting [8]) it was 98% (active); in experiment [5] (at 50.0 µM), 93.8% (active); in experiment [6] (setting [7]) it was 5%; in experiment [6] (setting [8]), 98% (active); in experiment [6] (at 50.0 µM) it was 93.8% (active).
For the compound `CC(C)NC(=O)O/N=C1\CCC2[C@@H]3CC=C4C[C@@H](OC(=O)NC(C)C)CC[C@]4(C)C3CC[C@]12C` (some centres not stated), the growth inhibition in experiment [1] (setting [7]) is 88% (active); in experiment [1] (setting [8]), 77% (active); in experiment [1] (at 50.0 µM) it was 83% (active); in experiment [2] (setting [7]), 91% (active); in experiment [2] (setting [8]), 67%; in experiment [2] (at 50.0 µM), 83% (active). The growth inhibition was 90% (active) in experiment [3] (setting [7]); 73% (active) in experiment [3] (setting [8]); 92.3% (active) in experiment [3] (at 50.0 µM); 95% (active) in experiment [4] (setting [7]); 75% (active) in experiment [4] (setting [8]); 81.2% (active) in experiment [4] (at 50.0 µM). The growth inhibition in experiment [5] (setting [7]) is 83% (active); in experiment [5] (setting [8]), 72% (active); in experiment [5] (at 50.0 µM) it was 91.2% (active); in experiment [6] (setting [7]), 91% (active); in experiment [6] (setting [8]), 71% (active); in experiment [6] (at 50.0 µM) it was 92% (active).
For the compound `CCCCCCCCCCCCc1ccc(S(=O)(=O)O)cc1.[Zn+2]`, the growth inhibition in experiment [1] (setting [7]) is -2%; in experiment [1] (setting [8]), 55%; in experiment [1] (at 50.0 µM) it was 78.4% (active); in experiment [2] (setting [7]), 19%; in experiment [2] (setting [8]), 27%; in experiment [2] (at 50.0 µM) it was 13.2%. The growth inhibition was -4% in experiment [3] (setting [7]); 59% in experiment [3] (setting [8]); 75.3% (active) in experiment [3] (at 50.0 µM); 3% in experiment [4] (setting [7]); 38% in experiment [4] (setting [8]); -49% in experiment [4] (at 50.0 µM). Besides, the growth inhibition in experiment [5] (setting [7]) is -8%; in experiment [5] (setting [8]), 35%; in experiment [5] (at 50.0 µM), 6.15%; in experiment [6] (setting [7]) it was -2%; in experiment [6] (setting [8]) it was 71% (active); in experiment [6] (at 50.0 µM), 30.1%.
Consider `CN(C)CCC(=O)c1ccc2c(ccc3ccccc32)c1`, for which the growth inhibition is 5% in experiment [1] (setting [7]); 36% in experiment [1] (setting [8]); 69.7% in experiment [1] (at 50.0 µM); 10% in experiment [2] (setting [7]); 83% (active) in experiment [2] (setting [8]); 66.8% in experiment [2] (at 50.0 µM). Also, the growth inhibition in experiment [3] (setting [7]) is 8%; in experiment [3] (setting [8]), 92% (active); in experiment [3] (at 50.0 µM), 90.5% (active); in experiment [4] (setting [7]), -3%; in experiment [4] (setting [8]) it was 51%; in experiment [4] (at 50.0 µM) it was -7.8%. In addition, the growth inhibition in experiment [5] (setting [7]) is 6%; in experiment [5] (setting [8]), 94% (active); in experiment [5] (at 50.0 µM), 84.7% (active); in experiment [6] (setting [7]), 0%; in experiment [6] (setting [8]) it was 90% (active); in experiment [6] (at 50.0 µM), 77.2% (active).
For the compound `O=C(c1c(F)c(F)c(F)c(F)c1F)N1CCN(C(=O)c2c(F)c(F)c(F)c(F)c2F)C1=S`, the growth inhibition was 0% in experiment [1] (setting [7]); 91% (active) in experiment [1] (setting [8]); 88.2% (active) in experiment [1] (at 50.0 µM); 15% in experiment [2] (setting [7]); 81% (active) in experiment [2] (setting [8]); 88.7% (active) in experiment [2] (at 50.0 µM). The growth inhibition in experiment [3] (setting [7]) was 8%; in experiment [3] (setting [8]) it was 94% (active); in experiment [3] (at 50.0 µM), 90.9% (active); in experiment [4] (setting [7]), 8%; in experiment [4] (setting [8]), 88% (active); in experiment [4] (at 50.0 µM), 85.3% (active). The growth inhibition in experiment [5] (setting [7]) was -7%; in experiment [5] (setting [8]), 86% (active); in experiment [5] (at 50.0 µM), 85.3% (active); in experiment [6] (setting [7]), 32%; in experiment [6] (setting [8]) it was 92% (active); in experiment [6] (at 50.0 µM), 91.2% (active).

The record behind these values is PubChem BioAssay (NCI).
